These results are taken from PubChem BioAssay AID463173 (ICCB-Longwood Screening Facility, Harvard Medical School, 2010).

Hit rate of the full screen: of about 52,000 compounds, about 4,300 (8.3%) were called active. Rule as the data show it: active = survival mostly below about 52% (no sharp cut-off); inactive = mostly above about 56%. Many of the other results were omitted from the sample, so actives are more common in it than they were.

The experiment deals with DeltatarO mutant. In words: S. aureus survival, RN4220 and DeltatarO strains – OD600, teichoic acid synthesis inhibitors, primary screen (AID 463173). The note with it: S. aureus RN4220 wild type/DeltatarO growth, OD600, 18 h, active compounds read low, screened at 18.75 µg/mL (by protocol).
For `CCOc1cc(-c2nc(-c3ccc(-c4ccccc4)nc3OCC)no2)cc(OCC)c1OCC`, the survival is 53% (inactive). To `CCCc1cc(=O)[nH]c(SCc2nc(-c3ccc(C)cc3)no2)n1` belongs 78% (inactive). To `CCOc1ccc(-c2cc(NC(=O)c3ccc(C)cc3)c(C(=O)OC)s2)cc1` belongs 70% (inactive); to `CN(C)c1ccc(-c2nc(-c3ccncc3)no2)cc1[N+](=O)[O-]`, 81% (inactive). With `CCOC(=O)CN1C(C(=O)c2ccccc2)=C(OC(=O)C(C)(C)C)c2ccccc2S1(=O)=O` the figure was 58% (inactive); with `COc1ccc(S(=O)(=O)n2nc(C)c(S(=O)(=O)N3CCC(C)CC3)c2C)cc1OC`, 70% (inactive); with `CCOc1ccc(NC(=O)C2CC(=O)NC(=Nc3ccc(Cl)c(Cl)c3)S2)cc1` (stereo not given), 72% (inactive).

As for `CCCCN(CC)c1ncnc2c1sc1nc(N3CCOCC3)c3c(c12)CCCC3`, the survival was 35% (active). With `CCOC(=O)C1CCN(C(=O)CN(c2cc(Cl)ccc2OC)S(C)(=O)=O)CC1` the figure was 95% (inactive).

For the compound `COCCNc1cc(N2CCN(C3CCCCC3)CC2)c2noc3c2c1C(=O)c1ccccc1-3`, the survival is 57% (inactive). Take `CCN(CCCNC(=O)c1cc2c(=O)[nH]c3ccc(C)cc3c2s1)c1ccc(C)cc1`: the survival is 68% (inactive).

For `CC(=O)Nc1ccc(NC(=O)c2nc(S(=O)(=O)Cc3ccc(F)cc3)ncc2Cl)cc1`, the survival was 32% (active).

As for `COc1ccc(OC)c(CCNC(=O)c2sc3nc4n(c(=O)c3c2C)CCCC4)c1`, the survival is 80% (inactive). Turning to `Cc1cc2nc(-c3ccc(NC(=O)c4ccc(OCC(C)C)cc4)cc3)oc2cc1C`, the survival is 78% (inactive). To `O=C(NCCC1=CCCCC1)c1ccc2c(c1)N(Cc1cccc(Cl)c1)C(=O)c1ccccc1S2=O` (stereo not given) belongs 37% (active); to `Cc1ccc(-c2cc(C(=O)NCc3cnn(C)c3)c3cc(Br)ccc3n2)cc1`, 51% (inactive). Take `COc1ccc(C(C#N)N2N=C(C)CC2c2ccccc2)cc1OC` (stereo not given): the survival is 108% (inactive). To `COc1cc(-c2noc(-c3ccc(NCCc4ccccc4)c([N+](=O)[O-])c3)n2)cc(OC)c1OC` belongs 66% (inactive). With `COc1ccc(-c2noc(N3CCN(c4ccc(Cl)cc4)CC3)n2)cc1OC` the figure was 80% (inactive); with `Cc1cc(C)c(NC(=O)c2cc(C)nc3c2c(C)nn3-c2cccc(F)c2)c(C)c1`, 94% (inactive). To `CC(C)C(=O)Nc1nnc(SCc2cc(=O)n3ccccc3n2)s1` belongs 86% (inactive); to `CC(=O)c1ccc(NC(=O)C2CCCN(S(=O)(=O)c3ccc4c(c3)CCCN4C(C)=O)C2)cc1` (stereo not given), 93% (inactive); to `COc1ccccc1-c1cc(C(F)(F)F)nc(S(=O)(=O)CCCC(=O)Nc2ccc(F)cc2F)n1`, 67% (inactive).

Consider `COc1ccc(Cn2ccn(CC(=O)Nc3cc(C)ccc3C)c(=O)c2=O)cc1`, for which the survival was 47% (active). To `Cc1ccc(Cn2c(=N)n(CC(=O)c3ccccc3)c3ccccc32)cc1` belongs 65% (inactive).
